Laboratory results: the supplement of paper PMC10646978
± gives the standard deviation.

What was measured:
Details in all cases: modulator concentration 10 µM
[1] = system: RAW-Dual (murine macrophage reporter line); test: NF-kB reporter (SEAP) activity fold change vs agonist alone; higher = enhanced NF-kB activity
Outline: (§1)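 In 384-well plates holding 50 000 RAW-Dual murine macrophage reporter cells per well, compound at 10 μM final was pre-incubated for 1 hour at 37 °C, after which a PRR agonist was added overnight. Supernatant SEAP read with QUANTI-Blue at 620 nm absorbance reported NF-κB, and Lucia luciferase read with QUANTI-Luc luminescence reported IRF. Fold change values come from dividing each reporter signal by the mean of agonist-only control wells on the same plate, averaged over replicate plates with propagated errors.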

[2] = system: RAW-Dual (murine macrophage reporter line); test: IRF reporter (Lucia luciferase) activity fold change vs agonist alone; higher = enhanced IRF activity
Outline: as §1

[3] = system: RAW-Dual (murine macrophage reporter line); test: viability score (confluency relative to resting cells, overnight) (fraction); higher = more viable, active = viable (0.7 or more)
Outline: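 Two confluency masks, generated with IncuCyte software over all imaged wells, were applied to IncuCyte images of RAW-Dual macrophages. The cells, in 384-well plates, had been exposed overnight to 10 μM final compound. The viability score is confluency as a fraction of resting cells, and a compound met the cutoff only with both masks above 70% of resting cells.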

[4] = agonist: CpG ODN 1826 0.5 ug/mL

Compound	NF-kB reporter [1, 4]	NF-kB reporter ([1]; agonist: LPS 0.1 ug/mL)	NF-kB reporter ([1]; agonist: MPLA […])	IRF reporter ([2]; agonist: 3'3'-cGAMP 10 ug/mL)	IRF reporter ([2]; agonist: LPS 0.1 ug/mL)	IRF reporter ([2]; agonist: MPLA […])	viability score [3]
O=C(Nc1nc2ccc(Cl)cc2s1)c1ccc(Br)s1	0.998 ± 0.062	0.927 ± 0.072	0.924 ± 0.025	0.975 ± 0.043	1.06 ± 0.054	1.09 ± 0.11	0.999 (active)
O=[N+]([O-])c1ccccc1S(=O)(=O)N1CCCC1	0.974 ± 0.11	1.06 ± 0.065	0.907 ± 0.055	0.921 ± 0.042	1.34 ± 0.087	1.23 ± 0.25	1.01 (active)
O=[N+]([O-])c1ccc(CSc2nc3cccnc3[nH]2)cc1	1.17 ± 0.19	0.949 ± 0.12	0.905 ± 0.077	0.935 ± 0.028	1.16 ± 0.12	1.22 ± 0.2	1.01 (active)
COc1ccccc1-c1noc(C2CN(S(=O)(=O)N(C)C)C2)n1	0.972 ± 0.051	0.982 ± 0.083	1.29 ± 0.09	1.02 ± 0.047	1.27 ± 0.26	1.54 ± 0.51	0.993 (active)
CNC1(C)C2CCC(C2)C1(C)C.Cl (centres undefined)	0.914 ± 0.23	0.931 ± 0.058	0.961 ± 0.061	0.911 ± 0.078	1.1 ± 0.24	1.06 ± 0.12	1 (active)
CCOC(=O)C1=C(CC)OC(N)=C(C#N)C1c1cccc(Oc2ccc(Cl)cc2)c1 (centres undefined)	0.746 ± 0.058	0.662 ± 0.05	0.769 ± 0.073	0.281 ± 0.0095	1.13 ± 0.18	1.12 ± 0.2	0.972 (active)
COC(=O)C1=C(C)NC2=C(C(=O)CC(C)(C)C2)C1c1ccc(OC)c(O)c1 (centres undefined)	1.02 ± 0.095	0.981 ± 0.055	1.01 ± 0.069	1.01 ± 0.077	1.13 ± 0.16	1.05 ± 0.065	1.01 (active)
CC(=O)N1CC(C(=O)Nc2ccc(Br)c(C)c2)C1	1.05 ± 0.071	0.996 ± 0.082	0.973 ± 0.053	0.988 ± 0.035	1.03 ± 0.048	0.909 ± 0.089	0.997 (active)
O=C(NCCN1CCN(c2ccc(Cl)cc2)CC1)c1cnccn1	0.974 ± 0.076	0.967 ± 0.086	1 ± 0.03	0.982 ± 0.049	1.01 ± 0.055	0.919 ± 0.097	0.998 (active)
Cc1ccc(OCC(=O)NN=Cc2cc(Br)cc(Br)c2O)c([N+](=O)[O-])c1	0.928 ± 0.071	0.908 ± 0.11	1.08 ± 0.17	1.01 ± 0.073	1.33 ± 0.26	1.47 ± 0.33	1.02 (active)
COC(=O)CCS(=O)(=O)c1ccc2ccccc2c1	0.886 ± 0.055	1.01 ± 0.1	1.05 ± 0.091	1.08 ± 0.059	1.31 ± 0.16	1.06 ± 0.095	0.995 (active)
Oc1ccc(C=Cc2cc(O)cc(O)c2)cc1	0.984 ± 0.074	0.848 ± 0.042	1.23 ± 0.029	0.493 ± 0.028	0.48 ± 0.087	0.403 ± 0.084	0.904 (active)
CSCCC(NC(=O)C(=Cc1ccccc1)NC(=O)c1ccco1)C(=O)O (centres undefined)	0.764 ± 0.066	0.842 ± 0.054	0.936 ± 0.081	1.05 ± 0.05	1.33 ± 0.081	1.49 ± 0.14	1 (active)
CCOP(C)(=O)C(c1ccccc1)N(C)S(C)(=O)=O (centres undefined)	1.01 ± 0.089	1.04 ± 0.058	1.03 ± 0.062	1.03 ± 0.046	1.66 ± 0.19	1.22 ± 0.17	1.01 (active)
Cn1c(=O)c2c(ncn2CC(O)CO)n(C)c1=O (centres undefined)	1.02 ± 0.2	1.2 ± 0.35	1.08 ± 0.18	0.887 ± 0.066	1.32 ± 0.21	1.29 ± 0.23	0.996 (active)
Brc1c(NC2=NCCN2)ccc2nccnc12 [Prestw-1751]	1.24 ± 0.13	0.858 ± 0.079	0.97 ± 0.035	1.02 ± 0.043	1.01 ± 0.054	1.01 ± 0.12	0.996 (active)
CCOC(=O)C1=C(C)NC(C)=C(C(=O)OCC)C1c1ccc(OC)cc1	0.973 ± 0.088	1.05 ± 0.066	1.02 ± 0.068	1.17 ± 0.044	0.867 ± 0.081	0.987 ± 0.27	0.946 (active)
Cc1c(-c2ccccc2)nc2ccccc2c1C(=O)Nc1ccc(F)cc1F	0.568 ± 0.25	0.889 ± 0.097	0.689 ± 0.11	0.918 ± 0.061	1.36 ± 0.1	1.12 ± 0.19	0.953 (active)
CNCCC(Oc1ccc(C(F)(F)F)cc1)c1ccccc1.Cl (centres undefined)	0.766 ± 0.072	0.848 ± 0.087	1.33 ± 0.19	1.04 ± 0.13	0.972 ± 0.056	0.9 ± 0.19	0.379 (inactive)
Cc1cc(OC2CN(C(=O)Cn3cnc4ccccc43)C2)cc(=O)n1C1CC1	1.16 ± 0.11	1.09 ± 0.099	0.97 ± 0.026	1 ± 0.04	1.06 ± 0.06	0.955 ± 0.092	0.997 (active)
COc1ccc(C(C)NC(=O)CCc2nnc3ccc(-c4ccc(C)c(C)c4)nn23)cc1OC (centres undefined)	1.3 ± 0.23	1.06 ± 0.083	1.4 ± 0.38	0.301 ± 0.14	0.963 ± 0.088	0.623 ± 0.089	1.01 (active)
CCC(=O)N(CCC(c1ccccc1OC)C1CCOC(C)(C)C1)Cc1ccc(OC)cc1 (centres undefined)	0.907 ± 0.072	0.986 ± 0.059	0.938 ± 0.056	1.04 ± 0.055	1.23 ± 0.29	1.04 ± 0.088	1.01 (active)
COC(=O)c1ccc2c(c1)NC(=O)/C2=C(\Nc1ccc(N(C)C(=O)CN2CCN(C)CC2)cc1)c1ccccc1	1.34 ± 0.2	1.18 ± 0.27	1.02 ± 0.063	0.325 ± 0.024	0.851 ± 0.14	0.474 ± 0.041	0.998 (active)
O=C(Nc1ccccn1)NC1CCS(=O)(=O)C1 (centres undefined)	0.659 ± 0.37	0.918 ± 0.22	0.748 ± 0.14	0.881 ± 0.12	1.34 ± 0.085	1.23 ± 0.23	0.948 (active)
CCN1C(=O)C(=C2SC(N3CCOCC3)=NC2=O)c2ccccc21	0.991 ± 0.08	1.07 ± 0.079	0.952 ± 0.064	0.949 ± 0.042	1.22 ± 0.13	0.978 ± 0.23	1.01 (active)
Cn1ccc(C(=O)Nc2nc(C(C)(C)C)cs2)n1	0.805 ± 0.063	1 ± 0.082	1.19 ± 0.083	0.993 ± 0.055	1.31 ± 0.18	1.57 ± 0.44	0.675 (inactive)
CCC1(c2cnc[nH]2)Cc2ccccc2C1	0.746 ± 0.13	1.09 ± 0.17	0.862 ± 0.055	0.764 ± 0.21	1.33 ± 0.14	0.787 ± 0.11	0.876 (active)
